The whole screen tested about 310,000 compounds, of which about 14,000 (4.5%) showed an effect of 50% or more. The effect is printed as a negative number. The full list was thinned out, with strong results kept by preference.
Target: human ether-à-go-go-related gene (hERG) potassium channel (human, UniProt Q12809)
Test: primary screen, population patch clamp on CHO cells stably expressing hERG; higher = less effect of the substance
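Also: peak tail current of the secondary pulse compared with the same well before compound.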

Sequence of human ether-à-go-go-related gene (hERG) potassium channel (Q12809 whole entry, looked up): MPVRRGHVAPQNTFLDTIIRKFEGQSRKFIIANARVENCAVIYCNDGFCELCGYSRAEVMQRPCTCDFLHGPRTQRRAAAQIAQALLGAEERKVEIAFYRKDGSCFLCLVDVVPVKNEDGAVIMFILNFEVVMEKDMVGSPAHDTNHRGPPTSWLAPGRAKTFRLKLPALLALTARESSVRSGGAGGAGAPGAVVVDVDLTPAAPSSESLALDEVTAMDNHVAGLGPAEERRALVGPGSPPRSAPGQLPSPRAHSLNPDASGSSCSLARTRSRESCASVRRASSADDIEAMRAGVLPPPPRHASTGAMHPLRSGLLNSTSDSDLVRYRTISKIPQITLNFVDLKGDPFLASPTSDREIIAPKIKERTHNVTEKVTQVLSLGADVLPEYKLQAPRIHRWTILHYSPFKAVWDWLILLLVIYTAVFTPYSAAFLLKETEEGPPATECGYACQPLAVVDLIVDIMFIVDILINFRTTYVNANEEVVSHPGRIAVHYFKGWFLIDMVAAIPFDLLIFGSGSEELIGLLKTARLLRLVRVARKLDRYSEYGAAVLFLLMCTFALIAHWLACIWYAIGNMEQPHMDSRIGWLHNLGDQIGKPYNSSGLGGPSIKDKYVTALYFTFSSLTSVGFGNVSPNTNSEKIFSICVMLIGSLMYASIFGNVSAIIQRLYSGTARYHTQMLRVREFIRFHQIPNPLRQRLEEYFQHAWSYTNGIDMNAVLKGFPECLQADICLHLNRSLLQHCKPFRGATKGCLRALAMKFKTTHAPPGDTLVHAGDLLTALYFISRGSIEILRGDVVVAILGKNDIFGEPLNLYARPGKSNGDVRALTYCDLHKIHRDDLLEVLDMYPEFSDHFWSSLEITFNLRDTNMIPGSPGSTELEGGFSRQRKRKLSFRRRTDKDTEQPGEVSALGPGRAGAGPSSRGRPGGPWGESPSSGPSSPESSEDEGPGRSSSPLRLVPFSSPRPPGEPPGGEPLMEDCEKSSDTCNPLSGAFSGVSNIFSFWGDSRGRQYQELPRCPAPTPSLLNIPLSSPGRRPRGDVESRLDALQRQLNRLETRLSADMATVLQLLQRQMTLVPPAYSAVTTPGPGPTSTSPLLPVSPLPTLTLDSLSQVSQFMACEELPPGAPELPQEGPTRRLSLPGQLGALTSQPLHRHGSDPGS

Row | SMILES | hERG current change (%, negative = inhibition) at 10uM
1 | COc1cccc(N(CC(=O)NC2CCCCC2)C(=O)CCCC(=O)Nc2ccccn2)c1 | 13.2%
2 | CCOC(=O)C(=O)N1CCN(c2cc3c(cc2[N+](=O)[O-])n(C)c(=O)n3C)CC1 | -24.2%
3 | O=C(Nc1ccc2snnc2c1)N1CCN(c2ccccc2)CC1 | -57.2%
4 | CCN(CC)S(=O)(=O)c1ccc(-c2cn3ccc(C)cc3n2)cc1 | 7.52%
5 | Cc1ccc(C)c(-c2cc(C(=O)Nc3cccnc3)c3ccccc3n2)c1 | -61%
6 | COc1ccccc1N1CCN(C(=O)c2cc3c(=O)n4ccccc4nc3s2)CC1.Cl | -53.2%
7 | Cc1ccccc1-c1ncc(CN2CCN(C3CCCCC3)C(CCO)C2)cn1 (stereo not drawn) | -17.4%
8 | CN1CCN(c2c(N)c(=O)oc3ccccc23)CC1 | -45.2%
9 | O=C(NCCCN1CCCC1=O)c1cc(NS(=O)(=O)c2ccc(F)cc2)cc(NS(=O)(=O)c2ccc(F)cc2)c1 | -4.88%
10 | COc1cccc(NC(=O)N2CCN(c3cccc(C)c3)C(C)C2)c1 (stereo not drawn) | -16%
11 | CCn1c(CNC(=O)COc2ccc(C(C)C)cc2)nnc1SCC(=O)Nc1ccccc1F | -60.1%
12 | COc1ccccc1Oc1ccc(S(=O)(=O)N2CCCCC2)cc1NC(=O)CCNC(C)=O | -55.1%
13 | CCOC(=O)c1cnc2c(C)cc(C)cc2c1NCCCN1CCOCC1 | -59.7%
14 | Cc1cc(OC(C)C(=O)NNC(=O)Nc2ccc(F)cc2F)cc(C)c1Cl (stereo not drawn) | 22.3%
15 | O=C(COc1cccnc1[N+](=O)[O-])Nc1ccc2c(c1)OCO2 | 6.1%
16 | Cc1ncoc1C(=O)N1CCCC(C(=O)Nc2cccc(-c3ccc(F)cc3)c2)C1 (stereo not drawn) | -36.4%
17 | COc1ccccc1C(=O)C1CCCN(Cc2cnc(C)s2)C1 (stereo not drawn) | -8.13%
18 | Cc1cc(C)c2nc(C(F)(F)F)nc(N3CCN(C(=O)c4ccco4)CC3)c2c1 | 6.1%
19 | O=C(NCc1ccccc1)N1CCC(CO)(CCc2ccccc2)CC1 | -38%
20 | CCOc1ccccc1NC(=O)c1nnn(CC(=O)Nc2cc(C)cc(C)c2)c1N | 15.7%
21 | CCOc1ccccc1NC(=O)C(NCC1CCCCC1)c1ccccc1 (stereo not drawn) | 16.9%
22 | CC(=NCC1CCCO1)C1=C(O)CC(C)(C)CC1=O (stereo not drawn) | -5.04%
23 | CCN1CCN(Cc2nc3cc(NC(=O)COc4ccc([N+](=O)[O-])cc4)ccc3n2C)CC1 | -18.7%

Row | SMILES | hERG current change (%, negative = inhibition) at 10uM
24 | Cc1ccc(C)c(OCC(O)CN2CCC(CN3C(=O)c4cccc5cccc(c45)C3=O)CC2)c1.Cl (stereo not drawn) | -68.2%
25 | CCCCn1c(SCC(=O)c2ccccc2)nc2ccsc2c1=O | 1.38%
26 | COc1cc(NC(=O)c2cnc(N)s2)cc(C(=O)Nc2cccc(C(F)(F)F)c2)c1 | -26%
27 | COC(=O)c1ccc(C23CC4(C2)[C@H](CN(C)[C@@H]4c2ccccc2)C3c2ccc(Cl)nc2)cc1 (stereo partly drawn) | -28%
28 | O=c1[nH]c(=O)n(Cc2ccco2)c(O)c1C=NC1CCN(Cc2ccccc2)CC1 | -59.2%
29 | Cc1ccc(CC(=O)NCCc2ccc(S(N)(=O)=O)cc2)cc1 | 5.87%
30 | CN(C)CCNC(=O)COc1ccc(Cl)cc1Cl | -18.2%
31 | OCCC1CN(Cc2ccc3cccc(F)c3n2)CCN1Cc1ccccc1 (stereo not drawn) | -15.6%
32 | CCc1ccc(C(=O)N/N=C(\C)c2ccncc2)s1 | -11.1%
33 | C=CCn1c(=N)n(CC(=O)c2ccc(Br)cc2)c2ccccc21 | -43.5%
34 | Cc1ccc(-c2cc(C(=O)N3CCN(C(=O)c4ccco4)CC3)[nH]n2)cc1C | 5.83%
35 | CCn1c(CCNC(=O)c2ccccc2Cl)n[nH]c1=S | 12%
36 | O=C(c1ccccc1F)N1CCc2ccccc21 | -7.14%
37 | CC(C)(C)NC(=O)COc1coc(CN2CCN(Cc3ccccc3)CC2)cc1=O | -1.29%
38 | COc1ccc(N2CCN(C(=O)COC(=O)c3ccc(OC(F)F)cc3)CC2)cc1 | -26.5%
39 | Cn1c(Cn2c(=O)sc3ccccc32)nnc1SCC(=O)NCc1ccccc1 | -0.25%
40 | Cc1ccc(NS(=O)(=O)c2c(C)nc3sccn3c2=O)c(C)c1 | -15.2%
41 | Cc1cc(C(=O)OCC(=O)Nc2cccc(S(=O)(=O)N3CCOCC3)c2)c(C)o1 | -19.6%
42 | CCOC(=O)N1CCN(Cc2nc(-c3ccc(C)cc3)no2)CC1 | -17.6%
43 | CCOC(=O)N1CCC(NC(=O)c2cc(COc3ccc(F)cc3Cl)on2)CC1 | -0.672%
44 | CNC(=O)c1ccccc1S(=O)c1ccccc1C#N (stereo not drawn) | 2.49%
45 | NC(=O)C1CCN(CC(=O)NC(=O)NC2CCCC2)CC1 | 9.34%

— paper PMC4336329 (PLoS ONE, 2015)
